From PubChem
The full list was thinned out, with hits kept by preference.
PKM2 inh – qHTS Assay for Inhibitors of Human Muscle isoform 2 Pyruvate Kinase. Potency, µM (titrated, usually from 57.5 µM), most hits filed as inhibitors. purified PKM2, ATP generation, Kinase-Glo luminescence. Pyruvate kinase PKM (Homo sapiens), P14618. 260,000 tested, 0.058% active; active = well fitted inhibition curve with a large enough effect; note: nearly all actives have a fitted effect of over 60% in size
Target sequence (P14618 whole entry, looked up, canonical isoform): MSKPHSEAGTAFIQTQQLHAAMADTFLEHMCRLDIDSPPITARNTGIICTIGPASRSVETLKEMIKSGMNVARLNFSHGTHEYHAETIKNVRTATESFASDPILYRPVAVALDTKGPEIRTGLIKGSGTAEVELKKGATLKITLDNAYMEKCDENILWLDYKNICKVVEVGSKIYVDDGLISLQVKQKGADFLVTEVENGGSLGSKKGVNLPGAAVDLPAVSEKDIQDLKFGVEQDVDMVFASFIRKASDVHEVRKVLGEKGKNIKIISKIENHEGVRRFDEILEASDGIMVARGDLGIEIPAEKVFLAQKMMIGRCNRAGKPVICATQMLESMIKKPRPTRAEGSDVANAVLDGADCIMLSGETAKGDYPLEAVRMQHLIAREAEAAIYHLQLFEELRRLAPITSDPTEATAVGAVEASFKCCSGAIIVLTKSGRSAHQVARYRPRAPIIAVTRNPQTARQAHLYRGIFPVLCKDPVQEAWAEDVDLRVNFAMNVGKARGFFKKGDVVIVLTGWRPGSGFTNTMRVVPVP
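Enzyme run at intermediate activity with final 0.1 mM ADP, 0.5 mM PEP (50 mM imidazole pH7.2, 50 mM KCl, 7 mM MgCl2), incubated 1 h at r.t. ATP formed read by Kinase-Glo luminescence, normalized to no-enzyme (full inhibition) and uninhibited wells.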
Of the large screens only hits and unclear results are named; the others gave an inactive call.

CN(Cc1ccccc1)C(=O)COC(=O)c1cc(NS(=O)(=O)c2cccs2)ccc1O	none
Cc1ccc(C(=O)CNc2nc3c(c(=O)[nH]c(=O)n3C)n2Cc2ccccc2)cc1	none
C=CCc1cccc2cc(C(=O)Nc3ccc(S(=O)(=O)Nc4nnc(CC)s4)cc3)c(=O)oc12	none
O=C(NCCN1C(=O)S/C(=C\c2cccs2)C1=O)c1ccc(=O)[nH]c1	none
COc1cccc(/C=N/Nc2nccnc2Cl)c1O	PKM2 inh 14µM
COc1cccc2cc(C(=O)Nc3cc(Cl)ccc3N3CCOCC3)c(=O)oc12	none
COc1ccc(NC(=O)c2ccccn2)cc1	PKM2 inh 14µM
O=C(NCc1cccs1)C1CCN(S(=O)(=O)c2ccccc2F)CC1	none
CCN(C(=O)CSc1cc(C)c2cccc(C)c2n1)C1CCS(=O)(=O)C1 (stereo not given)	none
Cc1ccc(CNC(=O)CCS(=O)(=O)c2cc(Br)cc3c2N(C(=O)C2CC2)CC3)o1	none
CC(=O)Nc1cccn(Cc2c(Cl)cccc2Cl)c1=O	none
COc1ccc(NN=Nc2nc3c([nH]2)c(=O)n(C)c(=O)n3C)cc1	none
COc1cc([N+](=O)[O-])ccc1NC(=O)COC(=O)c1ccc(NC(N)=O)cc1	none
COc1cccc(Cn2nc(C(=O)O)c3ccccc3c2=O)c1	none
CC(C)c1cccc(OCC(=O)Nc2ccc(S(=O)(=O)Nc3ccccn3)cc2)c1	none
Clc1ccccc1Nc1nnc(-c2ccncc2)s1	PKM2 inh 13µM
c1ccc2[nH]c(CSc3nnc(-c4ccncc4)o3)nc2c1	none
Cc1ccc(C(=O)O/N=C(\N)c2nonc2N)cc1	PKM2 inh 13µM
O=C(N/N=C/c1ccc(F)cc1)c1cc(-c2ccco2)nc2ccccc12	none
Cc1ccc(C(=O)O/N=C(\N)c2ccccn2)cc1	PKM2 inh 5.6µM
C/C(=N/NC(=O)c1cccs1)c1c(C)[nH]n(-c2nc3ccccc3s2)c1=O	PKM2 inh 14µM
CC(C)(C)C(=O)NC(=C(Cl)Cl)P(=O)(O)O	none
N#C/C(=C\c1ccc(F)c(Cl)c1)S(=O)(=O)c1ccccn1	none
O=C(N/N=C/c1ccncc1)c1cc([N+](=O)[O-])cc([N+](=O)[O-])c1O	none
Cc1ccc(-c2nnn(CC(=O)N(CCN3CCOCC3)C(C(=O)NC3CCCC3)c3ccncc3)n2)o1 (stereo not given)	none
CCc1ccc(C2=NNC(=Nc3c(C)n(C)n(-c4ccccc4)c3=O)SC2)cc1	none
COC(=O)C1=C(C)N(Cc2ccco2)C(=O)N[C@H]1c1cccc(C(F)(F)F)c1	none
OC(CNCCCCNCC(O)C(F)(F)F)C(F)(F)F (stereo not given)	none
CC(=O)c1c(C)[nH]c(C(=O)N(C)C(c2ccccc2)c2ccccc2)c1C	none
Cc1noc(C)c1COc1cccc(C(=O)Oc2ccc3c(c2)OCO3)c1	none
Cc1ccc(C(=O)/C=C/C(=O)c2ccc(C)cc2)cc1	none
CCNC(=O)COC(=O)c1sccc1C	none
COc1ccc(S(=O)(=O)N2CCN=C2SCc2cccnc2)cc1	none
COc1cccc(/C=N/Nc2ncnc3c2[nH]c2ccc(C)cc23)c1OC	none
Cc1ccc2cc(CN(Cc3ccco3)C(=O)c3ccco3)c3nnnn3c2c1	none
Cc1ccc(CCC(=O)Nc2ncc(Cc3cccc(Cl)c3Cl)s2)o1	none
Cc1ccc(NS(=O)(=O)c2cc3[nH]c(=O)c(=O)[nH]c3cc2C)c(C)c1	none
O=C(CNC(=O)c1ccc(Br)o1)OCC(=O)c1cccc([N+](=O)[O-])c1	none
CCOc1ccccc1-c1cc(-c2ccc(OC)cc2)nc2c1c(=O)n(C)c(=O)n2C	none
Cc1cc(NC(=O)CSc2ccc3nnc(-c4cccs4)n3n2)no1	none
CNc1c([N+](=O)[O-])cnn1-c1ccc(Cl)cc1	none
COc1ccc2c(c1)OCC1=C2CCC2(C)C(=O)CC=C12 (stereo not given)	none
Cc1cccc(C)c1NC(=S)N/N=C/c1ccccc1C(=O)O	none
O=C(CC(Nc1ccc(F)cc1)C(=O)OCC(=O)c1cccs1)c1ccccc1 (stereo not given)	none
COc1ccc2nc(/N=C/c3c(C)[nH]n(-c4ccc(C)cc4)c3=O)sc2c1	PKM2 inh 14µM
COc1cccc(CSc2nc3ccncc3[nH]2)c1	PKM2 inh 14µM
C(=C\c1nc2ccccc2[nH]1)/c1ccccc1	PKM2 inh 14µM
Oc1ccc(-c2nc3ccc4ccccc4c3c3c2CCC3)cc1O	none
COc1cc(N2C(=O)C=CC2=O)c(OC)cc1Cl	none
Cc1cc(-c2ccco2)c(C#N)c2nc3ccccc3n12	none
Cc1ccc(C(=O)OCn2ncc(Cl)c(Cl)c2=O)cc1	none
O=C(Nc1ccc2c(c1)C(=O)NC2=O)c1cc(Cl)ccc1Cl	none
COc1ccc(-c2nn(-c3ccccc3)cc2/C=N/NS(=O)(=O)c2ccccc2)cc1	none
Cc1ccc(NC(=O)C2C3C=CC4(CN(Cc5cccnc5)C(=O)C24)O3)cc1F (stereo not given)	none
NC(=O)CC(NC(=O)Cc1ccc(Br)cc1)c1ccc(NCCc2ccc(F)cc2)c([N+](=O)[O-])c1 (stereo not given)	none
O=S(=O)(Nc1ccc(-n2cnnn2)cc1)c1ccc(F)c(F)c1F	none
Cc1cccc(/C(N)=N/OC(=O)c2ccc3c(c2)OCO3)c1	PKM2 inh 11µM
COc1ccc(-c2ncccc2OC(=O)C23CC4CC(CC(C4)C2)C3)cc1OC	none
NC(N)=NC1=NC(=O)C(Cc2ccccc2Cl)S1 (stereo not given)	none
CCN(CC)c1ccc(/C=N/NC(=O)c2ccoc2C)cc1	PKM2 inh 28µM
Cc1ccc(N2C(=O)c3ccccc3C2O)nc1 (stereo not given)	PKM2 inh 11µM
CCN1/C(=C/c2ccc3cc(C)ccc3[n+]2CC)Sc2ccccc21	PKM2 inh 4.5µM
O=C(COc1ccc(Br)cc1F)N1CCN(c2ncccn2)CC1	none
CCOC(=O)c1c(-c2ccc(C)o2)csc1NC(=O)COC(=O)c1ccc(NC(N)=O)cc1	none
COc1ccc(/C=N/Nc2nccnc2Cl)cc1	PKM2 inh 13µM
CCCN1CNC(=S)N(c2ccccc2OCC)C1	none
COc1ccc(OC)c(-n2c(Cn3c(-c4ccccn4)nc4ccccc43)n[nH]c2=S)c1	none
CCNc1sc(C(=O)c2cccs2)c(N)c1-c1nc2ccccc2s1	none
Cc1ccc(/C=C/C2=Cc3c(sc(NC(=O)CSc4n[nH]c(N)n4)c3C#N)C(C)(C)C2)o1	none
Cc1nc2ccc(C(=O)NCc3ccc4c(c3)OCO4)cc2s1	none
O=C1CCC(=O)N1c1cccc(-c2nc3ccccc3o2)c1	none
C=CCn1c(SCC(N)=O)nc2scc(-c3ccc(C)o3)c2c1=O	none
Cc1nnc(NC(=O)CCSCCC(=O)Nc2nnc(C)s2)s1	none
Clc1nccnc1N/N=C/c1ccc(Br)cc1	PKM2 inh 14µM
Cc1cc(O)ccc1NS(=O)(=O)c1ccc2c3c(cccc13)C(=O)N2	none
COc1ccc(NC(=O)CSc2nnnn2C)c([N+](=O)[O-])c1	none
O=C(Nc1ccccc1C(=O)N/N=C/c1ccncc1)c1ccccc1	PKM2 inh 14µM
Cc1sc2nc(CN(Cc3cccs3)C(=O)C3CC3)[nH]c(=O)c2c1C	none
c1ccc2nc(-c3nc4ccccc4o3)ccc2c1	PKM2 inh 18µM
CCn1c(SCC(=O)Nc2cccc(C)c2)nc2nc3c(cc2c1=O)COC(C)(C)C3	none
COc1cccc(/C=N/NC(=O)c2cc3c(OC)cccc3[nH]2)c1O	none
COc1ccc(NC(=O)c2ccc(NC(=O)CSc3nccc(=O)[nH]3)cc2)cc1	none
O=C(/C=C/c1ccc(Br)cc1)NC(=S)Nc1ccc(S(=O)(=O)Nc2nccs2)cc1	none
CN(C)c1ccc(/C=N/NC(=O)c2ccccc2O)o1	none
COc1cccc(NC(=O)CSc2ccccn2)c1	none
CCCC(=O)Nc1ccc(Cl)c(NC(=O)c2cccc(OC)c2)c1	none
CCNc1nc(SCC(=O)Nc2ccc(Cl)c(Cl)c2)nc(N2CCOCC2)n1	none
